# Measured values published in PubChem BioAssay (EPA / NIEHS).
# Inconclusive results are not listed. The source made the active and inactive calls. Rule for the calls, unless noted: active = hit-call score of the fitted dose curve at least 0.9, where 1 is the maximum; inconclusive = response in the unintended direction; inactive = score below 0.9.
# What was measured:
# [1] = target: Cellular tumor antigen p53 (Homo sapiens) (UniProt P04637); test: TOX21_p53_BLA_p2_ratio: Tox21 HCT-116 p53 Agonism Beta-lactamase Assay, Ratio, Phase 2 (AID 2283592)
# Chain of Cellular tumor antigen p53 (Homo sapiens) (P04637 whole entry, looked up): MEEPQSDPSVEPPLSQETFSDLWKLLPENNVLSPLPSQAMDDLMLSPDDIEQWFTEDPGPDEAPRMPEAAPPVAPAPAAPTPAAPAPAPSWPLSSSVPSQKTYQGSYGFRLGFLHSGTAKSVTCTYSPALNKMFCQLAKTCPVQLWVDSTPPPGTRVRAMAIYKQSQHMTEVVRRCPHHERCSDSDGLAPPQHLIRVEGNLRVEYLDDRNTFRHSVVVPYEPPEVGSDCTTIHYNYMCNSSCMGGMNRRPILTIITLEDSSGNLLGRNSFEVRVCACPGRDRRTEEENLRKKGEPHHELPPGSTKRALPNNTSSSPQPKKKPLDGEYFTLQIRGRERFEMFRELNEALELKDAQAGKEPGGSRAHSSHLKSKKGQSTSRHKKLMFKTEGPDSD
# Procedure, shortened: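 Gain-of-signal p53 agonism was scored from the beta-lactamase FRET ratio (460/530 nm, 405 nm excitation) in HCT116 cells treated 16 h at 37C, 5% CO2, with DMSO serving as negative control and baseline.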
# [2] = target: Cellular tumor antigen p53 (Homo sapiens) (UniProt P04637); test: TOX21_p53_BLA_p3_ratio: Tox21 HCT-116 p53 Agonism Beta-lactamase Assay, Ratio, Phase 3 (AID 2283596)
# Procedure, shortened: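 HCT116 p53-bla cells (4000/well) given compound in DMSO (217-fold dilution) after 5 h, incubated 16 h at 37C. CCF4-AM substrate 2 h at room temperature; 460/530 nm emission ratio, gain fitted against DMSO.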
# [3] = TOX21_p53_BLA_p5_viability: Viability Assessment in the Tox21 HCT-116 p53 Agonism Beta-lactamase Assay, Phase 5 (AID 2283600)
# Procedure, shortened: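 After the 460/530 nm beta-lactamase measurement, the wells received an ATP-detection luciferase reagent; signal was read 30 min later at RT. Compound treatment lasted 16 h on cells pre-incubated 5 h post-seeding.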
# [4] = target: Cellular tumor antigen p53 (Homo sapiens) (UniProt P04637); test: TOX21_p53_BLA_p4_ratio: Tox21 HCT-116 p53 Agonism Beta-lactamase Assay, Ratio, Phase 4 (AID 2283601)
# Procedure, shortened: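 Signal is the blue/green (460nm/530nm) ratio of cleaved versus uncleaved CCF4-AM substrate, read after 2 h substrate loading. Cells were HCT116 carrying the p53-responsive beta-lactamase reporter, dosed 16 h at 37C, 5% CO2; CellTiter-Glo measured in parallel.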
# [5] = test system: Brachyury (BRA) Protein Expression, Deisenroth Lab, TBXT (gene 6862); test: CCTE_Deisenroth_DEVTOX-GLR_legacy_Bra: (Legacy) CCTE's DevTox GLR-Endo Assay Evaluation of Brachyury (BRA) Protein Expression, Deisenroth Lab (AID 2284329; active = hit-call score of the fitted dose curve at least 0.9, where 1 is the maximum; inactive = score below 0.9)
# Procedure, shortened: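 Human pluripotent RUES2-GLR line was exposed twice during 48 h differentiation to a 10-point series, 1 nM - 200 uM. Fraction of Bra-positive cells was scored by imaging against pluripotent baseline and fitted after 0.2% DMSO subtraction.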
# [6] = CCTE_Deisenroth_DEVTOX-GLR_legacy_CellCount: (Legacy) Viability Assessment in CCTE's DevTox GLR-Endo Assay, Deisenroth Lab (AID 2284331; active = hit-call score of the fitted dose curve at least 0.9, where 1 is the maximum; inactive = score below 0.9); conditions: actives raise or lower the signal
# Procedure, shortened: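 Seed RUES2-GLR 24 h; differentiate 48 h, dosing at 0 and 24 h; fix, stain nuclei; image 5 fields/well; count nuclei. Conc. 1 nM - 200 uM, single technical replicate, n=4 experiments; bidirectional fit vs 0.2% DMSO.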
# [7] = test system: SRY-box transcription factor 17 (SOX17) Protein Expression, Deisenroth Lab, SOX17 (gene 64321); test: CCTE_Deisenroth_DEVTOX-GLR_legacy_Sox17: (Legacy) CCTE's DevTox GLR-Endo Assay Evaluation of SRY-box transcription factor 17 (SOX17) Protein Expression, Deisenroth Lab (AID 2284341; active = hit-call score of the fitted dose curve at least 0.9, where 1 is the maximum; inactive = score below 0.9); conditions: actives raise or lower the signal
# Procedure, shortened: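 Using the RUES2-GLR line, compounds are tested as 10-point series during 48-h defined-media differentiation. Sox17 reporter fluorescence per cell determines positivity; endpoint is percentage positive, analysed bidirectionally versus DMSO baseline.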
# [8] = test system: SRY-box transcription factor 2 (SOX2) Protein Expression, Deisenroth Lab, SOX2 (gene 6657); test: CCTE_Deisenroth_DEVTOX-GLR_legacy_Sox2: (Legacy) CCTE's DevTox GLR-Endo Assay Evaluation of SRY-box transcription factor 2 (SOX2) Protein Expression, Deisenroth Lab (AID 2284346; active = hit-call score of the fitted dose curve at least 0.9, where 1 is the maximum; inactive = score below 0.9)
# Procedure, shortened: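 hPSC RUES2-GLR, 384-well; 24 h seed → 48 h endoderm differentiation, 2 doses q24h, 1 nM–200 uM. Fix, nuclear dye, 5 fields/well. Sox2+ cells/cell count; cell positive if >5x BMAD over endoderm ctrl; gain direction vs DMSO.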
# [9] = test system: SRY-box transcription factor 2 (SOX2) Protein Expression, Deisenroth Lab, SOX2 (gene 6657); test: CCTE_Deisenroth_DEVTOX-GLR_Endo_SOX2: CCTE's DevTox GLR-Endo Assay Evaluation of SRY-box transcription factor 2 (SOX2) Protein Expression, Deisenroth Lab (AID 2284412)
# Procedure, shortened: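 RUES2-GLR human pluripotent cells were seeded 24 h, then differentiated 48 h with two chemical exposures 24 h apart. Cells were fixed, nuclei stained and imaged by high-content microscopy. Endpoint is %SOX2+ cells over cell count, minus 0.2% DMSO control; 10-point series 1 nM–200 uM.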
# [10] = test system: SRY-box transcription factor 17 (SOX17) Protein Expression, Deisenroth Lab, SOX17 (gene 64321); test: CCTE_Deisenroth_DEVTOX-GLR_Endo_SOX17: CCTE's DevTox GLR-Endo Assay Evaluation of SRY-box transcription factor 17 (SOX17) Protein Expression, Deisenroth Lab (AID 2284413; active = hit-call score of the fitted dose curve at least 0.9, where 1 is the maximum; inactive = score below 0.9)
# Procedure, shortened: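 Seed RUES2-GLR cells 24 h; start endoderm differentiation; dose at 0 and 24 h (1 nM - 200 uM, 10 points); fix at 48 h, stain nuclei, image 5 fields/well; compute SOX17+/total cells vs 0.2% DMSO.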
# [11] = test system: Brachyury (BRA) Protein Expression, TBXT (gene 6862); test: CCTE_Deisenroth_DEVTOX-GLR_Endo_BRA: CCTE's DevTox GLR-Endo Assay Evaluation of Brachyury (BRA) Protein Expression, Deisenroth Lab (AID 2284417; active = hit-call score of the fitted dose curve at least 0.9, where 1 is the maximum; inactive = score below 0.9)
# Procedure, shortened: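 Percent BRA+ (mesoderm) RUES2-GLR cells after 48 h differentiation with two exposures, 1 nM - 200 uM; 0.2% DMSO control subtracted.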
# [12] = CCTE_Deisenroth_DEVTOX-GLR_Endo_CellCount: Viability Assessment in CCTE's DevTox GLR-Endo Assay, Deisenroth Lab (AID 2284420; active = hit-call score of the fitted dose curve at least 0.9, where 1 is the maximum; inactive = score below 0.9)
# Procedure, shortened: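 Percent change in nuclear-stain cell counts versus 0.2% DMSO, from high-content imaging over 5 fields per well. Over a 48 h endoderm differentiation, RUES2-GLR cells received two doses 24 h apart across a 1 nM–200 uM series, with n=4.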
# [13] = test system: SRY-box transcription factor 17 (SOX17) Protein Expression, Deisenroth Lab, SOX17 (gene 64321); test: CCTE_Deisenroth_DEVTOX-GLR_Pluri_SOX17: CCTE's DevTox GLR-Pluri Assay Evaluation of SRY-box transcription factor 17 (SOX17) Protein Expression, Deisenroth Lab (AID 2284427)
# Procedure, shortened: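 The endpoint is SOX17+ cells as a fraction of cell count, corrected for the 0.2% DMSO control and obtained by high-content fluorescence imaging of fixed cells. Cells were RUES2-GLR under a 48-hour endoderm differentiation, dosed twice at 24-hour intervals over 1 nM–200 uM.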
# [14] = test system: SRY-box transcription factor 2 (SOX2) Protein Expression, Deisenroth Lab, SOX2 (gene 6657); test: CCTE_Deisenroth_DEVTOX-GLR_Pluri_SOX2: CCTE's DevTox GLR-Pluri Assay Evaluation of SRY-box transcription factor 2 (SOX2) Protein Expression, Deisenroth Lab (AID 2284428; active = hit-call score of the fitted dose curve at least 0.9, where 1 is the maximum; inactive = score below 0.9)
# Procedure, shortened: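 Percent SOX2+ cells (SOX2+ count per total cells, fluorescent imaging) in RUES2-GLR human pluripotent line, expressed relative to 0.2% DMSO. Compounds dosed twice at 24 h intervals during 48 h, 1 nM - 200 uM, 10 concentrations.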
# [15] = CCTE_Deisenroth_DEVTOX-GLR_Pluri_CellCount: Viability Assessment in CCTE's DevTox GLR-Pluri Assay Evaluation of Total Cell Counts, Deisenroth Lab (AID 2284430; active = hit-call score of the fitted dose curve at least 0.9, where 1 is the maximum; inactive = score below 0.9)
# Procedure, shortened: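 RUES2-GLR human pluripotent cells, seeded 24 h, then differentiated 48 h with two chemical exposures 24 h apart; 10-point series 1 nM - 200 uM. Fixed, nuclear-stained, imaged (5 fields/well); nuclei count as % change vs 0.2% DMSO.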
# [16] = TOX21_p53_BLA_p4_viability: Viability Assessment in the Tox21 HCT-116 p53 Agonism Beta-lactamase Assay, Phase 4 (AID 2283597);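 note: hits lower the luminescence signal meaning cytotoxicity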
# Procedure, shortened: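 Following a 16 h exposure at 37C, the treated HCT116 wells were first read for the FRET ratio. They were then lysed with CellTiter-Glo, and ATP luminescence was recorded after 30 min at room temperature.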
# [17] = target: Cellular tumor antigen p53 (Homo sapiens) (UniProt P04637); test: TOX21_p53_BLA_p5_ratio: Tox21 HCT-116 p53 Agonism Beta-lactamase Assay, Ratio, Phase 5 (AID 2283599)
# Procedure, shortened: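 Beta-lactamase reporter ratio (blue 460 nm over green 530 nm, 405 nm excitation) after 2 h CCF4-AM loading, in HCT-116 cells exposed 16 h at 37 C to compounds pinned at 217-fold dilution. Increases relative to DMSO baseline scored.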
smiles,measurement,setting,value
CC1(C)S[C@@H]2[C@H](NC(=O)Cc3ccccc3)C(=O)N2[C@H]1C(=O)O,outcome,[1],inactive
same,outcome,[2],inactive
same,outcome,[3],inactive
same,outcome,[4],inactive
same,outcome,[5],inactive
same,outcome,[6],inactive
same,outcome,[7],inactive
same,outcome,[8],inactive
same,outcome,[9],inactive
same,outcome,[10],inactive
same,outcome,[11],inactive
same,outcome,[12],inactive
same,outcome,[13],inactive
same,outcome,[14],inactive
same,outcome,[15],inactive
Nc1nc(N)nc(-c2cc(Cl)ccc2Cl)n1,outcome,[1],inactive
same,outcome,[2],inactive
same,outcome,[4],inactive
CC(CN(C)C)CN1c2ccccc2CCc2ccccc21 (configuration not stated),outcome,[1],inactive
same,outcome,[2],inactive
same,outcome,[3],inactive
same,outcome,[4],inactive
O=C[C@H](O)[C@@H](O)[C@H](O[C@H]1O[C@H](CO)[C@@H](O[C@H]2O[C@H](CO)[C@@H](O)[C@H](O)[C@H]2O)[C@H](O)[C@H]1O)[C@H](O)CO,outcome,[1],inactive
same,outcome,[16],inactive
same,outcome,[17],inactive
CC1OCCC1=O (configuration not stated),outcome,[1],inactive
same,outcome,[2],inactive
same,outcome,[3],inactive
same,outcome,[4],inactive
[O]=[Bi][O][Bi]=[O],outcome,[1],inactive
same,outcome,[2],inactive
same,outcome,[3],inactive
CCC(C)(CN(C)C)OC(=O)c1ccccc1 (configuration not stated),outcome,[1],inactive
same,outcome,[16],inactive
same,outcome,[17],inactive
CN1C[C@H]2c3ccccc3Oc3ccc(Cl)cc3[C@@H]2C1,outcome,[1],inactive
same,AC50,[2],43.8 µM (active)
same,outcome,[4],inactive
C#CC(O)CCCCC (configuration not stated),outcome,[1],inactive
same,outcome,[2],inactive
same,outcome,[3],inactive
same,outcome,[4],inactive
